Laboratory results as given in PubChem BioAssay (NCATS).
Results filed as inconclusive are left out. Unmarked numbers belong to inactive results. Calls of active or inactive are those of the source. Calls come from the whole dose curve. Starred links: 1 amine or outer side, 2 acyl side, 3 side chain; linkers in the order of their positions; H or OH if unused. Positions of bridges follow the written chain, without caps; N, C: chain ends. Non-standard residues stand in square brackets, D forms with d. Residues, ends and D or L forms follow the SMILES beside them. ξ: configuration not given here. X1 = CCCCCCCCCC(=O)[C@H](C(=O)[*:2])[C@@H]1CNC(=O)[C@@H](N[*:1])CS1; Phe(3R-OH) = O=C([C@@H](N[*:1])[C@H](O[*:3])c1ccccc1)[*:2]; NMeTrp(4-OMe) = CN[C@@H](Cc1c[nH]c2cccc(OC)c12)C(=O)O; ξThr(3R)(O-yl) = C[C@@H](O[*:3])C(N[*:1])C(=O)[*:2]; NMeThr(3ξ) = CN[C@H](C(=O)O)C(C)O; NMeL = CN[C@@H](CC(C)C)C(=O)O; NMeV = CN[C@H](C(=O)O)C(C)C; ξIle = CC[C@H](C)C(N)C(=O)O; ξV = CC(C)C(N)C(=O)O

test: qHTS for inhibitors of Rabies Virus screened against the NCATS CANVASS Library (AID 1347402); details: Rabies virus infection cell assay; series mostly up to 45.9 µM; note: 0% is about no effect

Row | SMILES | outcome | activity change, negative = inhibition
1 | CNc1ccc(Cl)cc1C(=O)OC[C@]1(C)[C@H]2CC[C@]3(C)[C@@H](C[C@@H](OC)[C@H](C)[C@H]3C3=C(O)C(=O)OC3O)[C@]2(C)CC[C@H]1O (some centres not stated) | inactive | 
2 | CC(=O)O[C@H]1C[C@@]2(C)[C@@H](CC[C@H]3[C@@]4(C)C=CC(=O)[C@@H](C)[C@@H]4[C@H](OC(C)=O)C(=O)[C@@]32C)/C1=C(\CCC=C(C)C)C(=O)O | inactive | 
3 | CC[C@H](C)C(NC(=O)[C@@H](NC)C(C)C)C(=O)NC1C(=O)N(C)[C@@H](C(C)O)C(=O)N[C@@H](C(C)C)C(=O)N(C)[C@@H](CC(C)C)C(=O)NC(C(C)C)C(=O)N(C)[C@@H](C(C)C)C(=O)N(C)[C@@H](Cc2c[nH]c3cccc(OC)c23)C(=O)N[C@@H](C(C)C)C(=O)N[C@@H]([C@H](O)c2ccccc2)C(=O)N[C@@H](C(C)C)C(=O)O[C@@H]1C (stereo partly drawn) (H-[NMeV][ξIle][ξThr(3R)(O-yl)][NMeThr(3ξ)]V[NMeL][ξV][NMeV][NMeTrp(4-OMe)]V[Phe(3R-OH)]V; ester 3-C) | inactive | 
4 | CC1(C)C=Cc2c(ccc3c2OC[C@@H](c2ccc(O)cc2O)C3)O1 | inactive | 
5 | COc1ccc([C@@H]2c3cc(OC)c(OC)cc3C(=O)[C@H](C)C2C)cc1OC (some centres not stated) |  | -3.53% [at 9.14 µM]
6 | O=Cc1ccc2n1C[C@@]1(C[C@H](O)[C@@H](CO)O1)OC2 | inactive | 
7 | C/C(=C\[C@@H](C)CC/C=C/CC/C=C/C(=O)O)[C@H](O)[C@H](C)C(=O)CCCC1CC(=O)NC(=O)C1 | inactive | 
8 | COc1ccc2[nH]c3c(c2c1)CCN1C[C@H]2C[C@@H](OC(=O)c4cc(OC)c(OC)c(OC)c4)[C@H](OC)[C@@H](OC)[C@H]2C[C@H]31 | inactive | 
9 | C[C@@]12CCC[C@@](C)(C(=O)O)[C@H]1CC[C@]13C[C@H]4C[C@H](O[C@@]4(C)C1)[C@H]32 | inactive | 
10 | C=C1CCC2C(C)(C(=O)O)CCC(CC/C(C)=C/C(=O)NC(CCC(N)=O)C(=O)O)[C@@]2(C)C1 (some centres not stated) | inactive | 
11 | O=C(O)[C@@]12CO[C@@]3(O)C4CCN(CC[C@H]31)[C@H]4c1c2[nH]c2ccccc12 | inactive | 
12 | C/C(=C\[C@H](C)C(=O)/C=C/CC1CC(=O)NC(=O)C1)[C@@H]1OC(=O)CCCC/C=C/[C@H](O)[C@@H](O)[C@@H]1C | inactive | 
13 | C=C(C)CC[C@H](Cc1c(O)cc(O)c2c1O[C@H](c1ccc(O)cc1O)CC2=O)C(=C)C | inactive | 
14 | C[n+]1cc2cc(C(N)=O)[nH]c3c(=N)c(Cl)c(N)c1c23 | inactive | 
15 | CC(CCC[C@]1(C)C(=O)C=C[C@@]23C[C@]4(C)O[C@@H](C[C@@H]4[C@H]2O)C31)C(=O)O (some centres not stated) | inactive | 
16 | CC(=O)O[C@H]1CC[C@@]2(C)C(CC[C@]3(C)C2CC=C2C4CC(C)(C)CC[C@]4(C)CC[C@]23C)C1(C)C (some centres not stated) | inactive | 

Row | SMILES | outcome | activity change, negative = inhibition
17 | C=C[C@]1(C)CC[C@@H]([C@H](C)C(=O)CC=C(C)C)O1 | inactive | 
18 | CCCCCCCCCC(=O)[C@@H]1C(=O)N[C@@H](CC(C)C)C(=O)N[C@H](C)C(=O)N2CCC[C@H]2C(=O)N[C@@H](C(C)C)C(=O)N[C@H]2CS[C@H]1CNC2=O (cyclo(L[dA]PV[X1])) | inactive | 
19 | C[C@@H]1C[C@H]2C[C@]3(CCCCN3C)[C@@H]3C[C@H]2[C@H](C1)N(C)C3 | inactive | 
20 | C=CC(C)(C)C(=O)[C@@H](C)[C@@H]1CC[C@](C)(C=C)O1 | inactive | 
21 | CC(C)[C@]12CC[C@@]3(C)[C@H](C)CC[C@H](O)[C@@]3(CC1)c1cc3c(cc12)[nH]c1ccccc13 | inactive | 
22 | COc1cc2c(c(O)c1O)C(=O)c1c(coc1C)C2=O | inactive | 
23 | CC(C)=CCCC(C)(O)[C@H]1CC=C(C)C(O)C1 (some centres not stated) | inactive | 
24 | C[C@@]12C[C@@H](C[C@@H]3C(=O)O[C@@H](c4ccoc4)[C@H](OC(=O)c4ccccc4)[C@@H]31)OC2=O | inactive | 
25 | CN1CCc2cc3c(c4c2[C@H]1[C@@H](O)c1ccccc1-4)OCO3 | inactive | 
26 | CO[C@@H](C[C@@H](C)[C@@H](O)/C=C/C=C/CNC(=O)C(C)(C)[C@H](O)\C(C)=C/C=C\C=C\Cc1cnco1)[C@]1(O)[C@@H](C)C(=O)N(C)[C@@]12COC2=O | inactive | 
27 | COc1ccc(-c2oc3cc(OC)cc(OC)c3c(=O)c2O)cc1 | inactive | 
28 | O=C1OC(CCO)c2cccc(O)c21 (configuration not stated) | inactive | 
29 | O=C1C[C@@H](c2ccc(O)c(-c3c(O)cc(O)c4c3O[C@H](c3ccc(O)cc3)CC4=O)c2)Oc2cc(O)cc(O)c21 | inactive | 
30 | CC1(C)[C@H](Br)CC[C@]23C[C@]4(C)C(=O)CC12C[C@H]34 | inactive | 
31 | CC(=O)N[C@H](C)c1nc(/C=C/C=C/C(=O)CC2CC(=O)CC[C@]2(C)O)cs1 (some centres not stated) | inactive | 
32 | O=C1CC(c2ccc(O)cc2)Oc2cc(O)ccc21 (configuration not stated) | inactive | 
